Experimental data published in PubChem BioAssay AID2174 (The Scripps Research Institute Molecular Screening Center, 2009).
Among all 320,000 compounds or so, about 500 (0.16%) were called active. The entries come from a sample that favours actives as a whole. A number with no mark means an inactive call.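 The calls were made as follows: active = inhibition above the mean of all tested compounds plus 3 SD, set per campaign (cut at about 14% in these data); inactive = the rest.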

target: Acyl-protein thioesterase 1 (Homo sapiens) (UniProt O75608); assay: inhibition of human lysophospholipase 1 – biochemical, fluorescence polarization, FP-Rh probe ABPP, counter-screen for PME1 inhibitor project, primary screen (AID 2174); conditions: recombinant LYPLA1, FP-Rh probe fluorescence polarization; at 5.9 µM; hits give high values;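 also: inhibitors block serine hydrolase probe labeling of LYPLA1 so polarization falls; 0% = enzyme with DMSO and 100% = wells lacking LYPLA1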
Sequence (O75608 whole entry, looked up): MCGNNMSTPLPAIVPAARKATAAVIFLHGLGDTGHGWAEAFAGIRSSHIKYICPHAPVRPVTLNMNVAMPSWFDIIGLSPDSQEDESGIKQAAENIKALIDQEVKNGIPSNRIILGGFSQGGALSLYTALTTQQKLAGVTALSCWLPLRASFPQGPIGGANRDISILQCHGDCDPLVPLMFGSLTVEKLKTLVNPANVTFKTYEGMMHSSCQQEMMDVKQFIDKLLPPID

Question: Which inhibition does the source give for `O=C(COc1ccc(Cl)cc1)N1CCN(c2cccc(C(F)(F)F)c2)CC1` here?
Answer: 20.5% (active)

Question: With `CCOC(=O)NN1C(=O)c2ccccc2NC1c1ccccc1O` (stereo unspecified) as the compound, how does the inhibition read?
Answer: 2.15%

Question: `CCCCCCNCCn1cnc2c(N)ncnc21` was tested. Which inhibition did it give?
Answer: -4.2%

Question: How did the inhibition turn out when `CC(C)(C)NC(=O)COc1ccc(CNc2ccc3[nH]c(=O)[nH]c3c2)cc1` was run?
Answer: -1.08%

Question: How did the inhibition turn out when `CCNc1ccc(C(=O)OCC(=O)N2c3ccccc3NC(=O)C2(C)C)cc1[N+](=O)[O-]` was run?
Answer: 2.28%

Question: With `CC[N+](C)(CC)CCC[n+]1c(-c2ccccc2)c2cc(N)ccc2c2ccc(N)cc21` as the compound, how does the inhibition read?
Answer: 60.1% (active)

Question: With `O=C(CN1CCCCCC1)Nc1ccc(S(=O)(=O)N2CCCCC2)cc1` as the compound, how does the inhibition read?
Answer: 1.21%

Question: With `O=C(/C=C/c1cccc(C(F)(F)F)c1)N1CCN(c2ccccn2)CC1` as the compound, how does the inhibition read?
Answer: -2.76%

Question: How did the inhibition turn out when `O=C(CCCn1c(=O)c2sccc2n(CC(=O)NCC2CCCO2)c1=O)NCc1ccco1` (stereo unspecified) was run?
Answer: 4.84%

Question: With `CC1Cn2c(nnc2-c2cccs2)S1` (stereo unspecified) as the compound, how does the inhibition read?
Answer: -1.86%

Question: With `Cc1[nH]c2ccc(C(=O)N3CCN(C)CC3)cc2c1C` as the compound, how does the inhibition read?
Answer: 2.14%

Question: `COc1ccc(C(C)NC(=O)C2CCCC2)cc1` (stereo unspecified) was tested. Which inhibition did it give?
Answer: 0.96%

Question: `COC(=O)c1sc(=S)n(-c2ccc(Cl)cc2)c1C` was tested. Which inhibition did it give?
Answer: 0.52%

Question: `COc1ccc2c(c1)OC(O)(C(F)(F)C(F)F)CC2=O` (stereo unspecified) was tested. Which inhibition did it give?
Answer: 0.29%

Question: How did the inhibition turn out when `COc1ccc(-c2nc(CS(=O)CC(=O)NCc3ccccc3)c(C)o2)cc1OC` (stereo unspecified) was run?
Answer: -1.5%

Question: Which inhibition does the source give for `COc1ccc(CNC(=O)C(=O)NCC2OCCN2C(=O)c2ccc(OC)cc2)cc1` (stereo unspecified) here?
Answer: -3.36%

Question: With `COc1ccc(/C=C/c2noc(-c3ccccc3OC(C)=O)n2)cc1` as the compound, how does the inhibition read?
Answer: -1.21%

Question: `O=C(CN1C(=O)CCC1=O)Nc1ccc(S(=O)(=O)N2CCOCC2)cc1` was tested. Which inhibition did it give?
Answer: -5.25%

Question: `O=C(Nc1cccc(Cl)c1)c1cncn1-c1ccc(F)cc1` was tested. Which inhibition did it give?
Answer: -4.38%

Question: For `Nc1nc(SCC(=O)NNc2c(Cl)cc(Cl)cc2Cl)n[nH]1`, which inhibition is on record?
Answer: 2.34%

Question: How did the inhibition turn out when `C/C(Cn1nnc2ccccc21)=N\OC(=O)c1cc(F)c(F)cc1Cl` was run?
Answer: -3.21%

Question: Which inhibition does the source give for `CCOc1ccc(C(=O)NC(=S)Nc2ccc(N3CCOCC3)c(Cl)c2)cc1[N+](=O)[O-]` here?
Answer: 19.9% (active)

Question: `CCOC(=O)C1=C(CC)Nc2ccccc2N=C1NC(=O)c1cccc(S(=O)(=O)N2CCCC2)c1` was tested. Which inhibition did it give?
Answer: -0.79%

Question: How did the inhibition turn out when `CCOC(=O)c1sc2nc(C)nc(Nc3ccc(OC)c(OC)c3)c2c1C` was run?
Answer: -0.83%

Question: `CCCCn1c(N)c(N(CCC(C)C)C(=O)CC2OC(=O)c3ccccc32)c(=O)[nH]c1=O` (stereo unspecified) was tested. Which inhibition did it give?
Answer: 16.4% (active)

Question: For `CCN1C(=NCCc2cccnc2)N[C@@H](c2ccccc2)C(C(=O)OC)=C1C`, which inhibition is on record?
Answer: -0.51%

Question: For `CC1=C(C)C(=O)OC(C(C)C2CCC3C4CC=C5CC(OC6OC(COC7OC(CO)C(O)C(O)C7O)C(O)C(O)C6O)CC(O)C5(C)C4CCC23C)C1` (stereo unspecified), which inhibition is on record?
Answer: -11.7%

Question: `Cc1ccc(S(=O)(=O)N2CCC(C(=O)N[C@@H](C)C(=O)NCc3ccco3)CC2)cc1` was tested. Which inhibition did it give?
Answer: 48% (active)

Question: Which inhibition does the source give for `CCOC(=O)c1c(/N=C/c2cc(C)ccc2O)sc2c1CCC2` here?
Answer: -3.88%

Question: With `Cc1ccc(Oc2ccc3c(c2)C(=O)N(c2cccc4cccnc24)C3=O)cc1` as the compound, how does the inhibition read?
Answer: -5.81%

Question: With `O=C(COc1ccc(Cl)cc1)N1CCN(S(=O)(=O)c2ccc(Cl)cc2)CC1` as the compound, how does the inhibition read?
Answer: -0.66%

Question: Which inhibition does the source give for `CC(=O)Nc1ccc(C(=O)N(C2=NC(C)CS2)c2ccc(Cl)cc2)cc1` (stereo unspecified) here?
Answer: -16.3%

Question: For `CC(C)(C)c1ccc(CCC2OCC(CN3CCOCC3)O2)cc1` (stereo unspecified), which inhibition is on record?
Answer: -1.79%

Question: `CCOc1ccc(S(=O)(=O)N/N=C(\C)c2ccc(Cl)c(Cl)c2Cl)cc1` was tested. Which inhibition did it give?
Answer: 0.76%

Question: `CN(C)c1ccc(N/C=C/C(=O)C(F)(F)F)cc1` was tested. Which inhibition did it give?
Answer: -5.36%

Question: Which inhibition does the source give for `Cc1ccccc1C(=O)NC(=S)NC1CC1` here?
Answer: -2.2%

Question: How did the inhibition turn out when `O=C(NC1CC1)C1=C[C@H](c2c[nH]c3ccccc23)C[C@H](OCc2ccc(CO)cc2)O1` was run?
Answer: 0.98%

Question: How did the inhibition turn out when `CCn1c(SCC(=O)NC2CC2)nnc1-c1ccccn1` was run?
Answer: -1.31%

Question: With `CSc1c(SCc2ccccc2)cnn(Cc2ccccc2)c1=O` as the compound, how does the inhibition read?
Answer: 15% (active)

Question: How did the inhibition turn out when `O=C(N/N=C/c1ccsc1)c1cc(O)cc(O)c1` was run?
Answer: 3.13%

Question: For `Cc1ccc(OCC(=O)Oc2ccccc2[N+](=O)[O-])cc1`, which inhibition is on record?
Answer: 1.05%

Question: Which inhibition does the source give for `COc1ccc2c(c1)[C@H]1[C@H](CO2)[C@H](c2ccccc2)[C@]2(C)C(=O)Nc3cc(F)c(F)cc3C(=O)N12` here?
Answer: -14.6%

Question: `Cc1c(C)c2ccc(OCC(=O)N3CCN(c4cccc(Cl)c4)CC3)cc2oc1=O` was tested. Which inhibition did it give?
Answer: 6.19%

Question: With `CCC(=C/c1sc2ccc3ccccc3c2[n+]1C)/C=C1\Sc2ccc3ccccc3c2N1C` as the compound, how does the inhibition read?
Answer: 25% (active)

Question: With `CC(Oc1ccc(F)cc1)C(=O)N1CCN(c2ncccn2)CC1` (stereo unspecified) as the compound, how does the inhibition read?
Answer: -4.75%

Question: `CC1=C[C@H]2Cc3cc(C)cc(C)c3S(=O)(=O)[C@@H]2C=C1` was tested. Which inhibition did it give?
Answer: -3.78%

Question: With `CCOC(=O)/C(=N\Nc1ccccc1Cl)N(C)C1CCS(=O)(=O)C1` (stereo unspecified) as the compound, how does the inhibition read?
Answer: 6.62%

Question: How did the inhibition turn out when `O=C(Cc1ccccc1F)NC1CCSc2ccccc21` (stereo unspecified) was run?
Answer: -2.96%

Question: How did the inhibition turn out when `CCNC(=O)CC1C(=O)N(c2ccc(F)cc2)C(=O)N1Cc1cccs1` (stereo unspecified) was run?
Answer: 1.31%

Question: How did the inhibition turn out when `COC(=O)c1ccc(CSc2ccc(S(=O)(=O)N3CCCCC3)cn2)cc1` was run?
Answer: -1.32%

Question: With `Cc1ccc(S(=O)(=O)N2CCC(C(=O)N[C@@H](C)C(=O)NCCc3ccccc3)CC2)cc1` as the compound, how does the inhibition read?
Answer: 2.54%

Question: Which inhibition does the source give for `CCCCn1c(N)c(N(CC(C)C)C(=O)CN(C)S(=O)(=O)c2ccc(F)cc2)c(=O)[nH]c1=O` here?
Answer: -3.12%

Question: With `CC/C(=N\NC(=O)c1c(C)nc2ccccn12)c1ccc(Cl)cc1` as the compound, how does the inhibition read?
Answer: -2.24%

Question: For `O=C(NCCCN1CCCCC1)C1CCCN(c2ncnc3c2nc2n3CCCCC2)C1` (stereo unspecified), which inhibition is on record?
Answer: 4.5%

Question: For `CCCN(CCC)C(=O)C1c2ccccc2Oc2ccccc21`, which inhibition is on record?
Answer: -1.51%

Question: `COc1cccc(CNS(=O)(=O)c2csc(C(N)=O)c2)c1` was tested. Which inhibition did it give?
Answer: -2.15%
